Assay outcomes deposited in PubChem by C. David Weaver Laboratory, Vanderbilt University.
GIRK2 act – activators of human GIRK2 potassium channels. calls only for hits at 25 µM. P48051. AID 1259325. HEK293-GIRK2 thallium flux, Thallos fluorescence, MPD. 63,000 compounds, 0.05% hits; call rule not given here
Target sequence (P48051 whole entry, looked up): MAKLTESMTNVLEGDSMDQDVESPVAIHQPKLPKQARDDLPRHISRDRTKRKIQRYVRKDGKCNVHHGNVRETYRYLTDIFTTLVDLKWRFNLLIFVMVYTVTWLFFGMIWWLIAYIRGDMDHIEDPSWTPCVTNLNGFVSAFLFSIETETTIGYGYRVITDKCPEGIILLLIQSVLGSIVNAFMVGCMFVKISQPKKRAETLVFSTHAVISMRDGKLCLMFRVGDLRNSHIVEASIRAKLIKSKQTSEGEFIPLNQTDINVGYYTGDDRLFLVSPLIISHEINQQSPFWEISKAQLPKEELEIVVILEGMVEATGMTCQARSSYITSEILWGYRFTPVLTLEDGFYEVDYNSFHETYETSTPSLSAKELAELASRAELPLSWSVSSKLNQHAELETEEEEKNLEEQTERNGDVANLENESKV
Active calls of the source: *; i = inactive; + = active, no number. Only a selection was taken, and hits are over-represented in it overall.

SMILES	GIRK2 act
O=C(NCC(c1cccs1)N1CCOCC1)C(=O)Nc1ccccc1F (centres undefined)	+
Cc1csc(C(=O)N2CCN(CC(O)c3cccs3)CC2)c1 (centres undefined)	i
Cc1cccc(Cn2c(=O)c3nscc3n(Cc3c(C)noc3C)c2=O)c1	i
COC(=O)c1ccccc1NC(=O)c1nnn(-c2ccccc2)c1-c1ccccn1	i
O=C(OC1CN(c2nc3c(F)cc(F)cc3s2)C1)c1cnn(-c2ccccc2)n1	i
CCOc1ccccc1N1CCN(S(=O)(=O)c2n[nH]c(C)c2C(=O)OC)CC1	i
Cc1c(-c2noc(-c3cccc(F)c3)n2)nnn1-c1ccc(F)cc1	i
Cc1nc(-c2ccc(F)cc2)sc1-c1cc(C(=O)N(C)Cc2ccccc2)n[nH]1	i
COc1ccccc1NC(=O)Cn1c(=O)n(CCCCC(=O)NCCC(C)C)c(=O)c2ccccc21	i
CC1(C)OCC2(CO1)CN(C(=O)/C=C/c1ccco1)C2	i
O=C(Cn1nc2ccc(C(=O)NCc3ccccc3)cn2c1=O)Nc1ccc(Br)cc1	i
COc1ccc(NC(=O)CCc2csc(NC(=O)NC3CCCCC3)n2)cc1OC	i
O=C(Nc1cc(Cl)ccc1O)c1cnn2c1OCCC2	+
COc1ccccc1S(=O)(=O)NCC(C)(O)c1ccc(-c2ccccc2)cc1 (centres undefined)	i
Cc1noc(C)c1CC(=O)Nc1nc(-c2cccnc2)cs1	i
Cc1ccc(NC(=O)Nc2cnc(N3CCN(C)CC3)nc2)c(Cl)c1	i
O=C(NCCC1=CCCCC1)C(=O)NCCC(O)c1ccccc1 (centres undefined)	i
COc1ccc(N2CCN(C(=O)c3cn(C)nc3C)CC2)cc1	i
CCOC(=O)CNC(=O)C1CN(C(C)=O)C1	i
O=C(NCCc1ccc(Cl)cc1)c1nnn(-c2ccccc2F)c1-c1cccnc1	i
O=C(Cc1nc(-c2ccncc2)n[nH]1)NCc1ccco1	i
Cc1nc(-c2ccccc2Cl)sc1CNC(=O)C1Oc2ccccc2OC1C (centres undefined)	i
CC(C)CCNc1nc2c(c(=O)n(C)c(=O)n2C)n1CC(O)COc1ccccc1 (centres undefined)	i
CCOC(=O)C1=C(C)N=c2s/c(=C/c3c(C)nn(C)c3C)c(=O)n2C1c1ccccc1 (centres undefined)	+
Cc1ccc(OCC(=O)NCC2(CO)CC2)cc1	i
SMILES	GIRK2 act
O=C(NCc1cccc2ccccc12)N1C2CCC1COC2	i
CCc1cccc(C)c1NC(=O)CSC1=Nc2ccccc2NC(CC(=O)OC)=C1	i
COc1cccc(-n2nnc(C(=O)NCc3ccc(C(C)C)cc3)c2-c2ccncc2)c1	i
O=C(NCc1ccccc1Cl)C1CCN(c2ncnc3c2sc2ncccc23)CC1	i
Cc1ccc(-c2ccc3nnc(CCC(=O)N4CCN(c5ccccc5F)CC4)n3n2)cc1C	i
O=C(CSc1ncccc1-c1nc2ccccc2[nH]1)NCC1CCCO1 (centres undefined)	i
CCOC(=O)C1=C(C)N=c2s/c(=C/c3cn(C)nc3C)c(=O)n2C1c1ccc(OC)cc1 (centres undefined)	i
O=C(NCC(c1cccs1)N1CCOCC1)C(=O)Nc1ccc2c(c1)OCCO2 (centres undefined)	i
COc1coc(C(=O)Nc2ccc(C)c(Cl)c2)cc1=O	i
CCCn1c(=O)c2c(nc3n(-c4cc(OC)ccc4OC)c(-c4ccccc4)cn23)n(C)c1=O	i
O=C(CN1CCN(c2ccc(F)cc2)C1=O)NCc1cccs1	i
COc1cccc2cc(C(=O)NCC(c3ccc4c(c3)CCO4)N(C)C)oc12 (centres undefined)	i
O=C(Nc1ccccc1F)c1cccc(S(=O)(=O)N2CCOCC2)c1	i
N#Cc1ccc(Cl)cc1NC(=O)c1cnn2c1OCCC2	i
COc1ccc(C(=O)Nc2nnc(-c3ccccc3OC)o2)cc1OC	i
O=C(c1nnn(-c2ccccc2Cl)c1-c1ccccn1)N1CCN(c2ncccn2)CC1	i
COc1ccc(/C=C/c2nn3c(-c4cccc(Br)c4)nnc3s2)cc1	i
CC(=O)O[C@H]1CC2C(COC(=O)CC(C)C)=CO[C@@H](OC(=O)CC(C)C)C2[C@@]12CO2 (some centres undefined)	i
O=C(CSc1nc(-c2ccccc2)[nH]c1-c1ccc(F)cc1)NCC1CCCO1 (centres undefined)	+
CCOc1ccc(-c2nc(SCC(=O)NCCCOC)c(-c3ccccc3)[nH]2)cc1OC	i
Cc1ccccc1NC(=O)Cn1cc(S(=O)(=O)N2CCOCC2)ccc1=O	i
CC(C)(C)OC(=O)COc1ccc2c(=O)c(-c3ccccc3)c(C(F)(F)F)oc2c1	i
CC(=O)c1cccc(NS(=O)(=O)c2ccc(F)c(Cl)c2)c1	i
CN(C)C(CNC(=O)c1cc(-c2ccccc2)on1)c1ccc2c(c1)CCO2 (centres undefined)	i
COc1cc(/C=C2\SC(=S)N(c3cccc(O)c3)C2=O)ccc1O	i
CC1C(=O)N2CCCc3cc(NC(=O)C(=O)NCC4(O)CCOc5ccccc54)cc1c32 (centres undefined)	i
